About 480 (40%) of roughly 1,200 compounds were called active. Not shown: some 29% with an inconclusive outcome. Calls follow the shape of the dose curve; as a rule, active = well fitted inhibition curve with a large enough effect; inconclusive = small, poorly fitted or top-dose-only effect; inactive = no such curve, though single readings can be large or run the other way. Some of the results follow.
Potency is read from the fitted curve at half-maximal effect.

The nature of the assay: qHTS Assay to Find Inhibitors of Chronic Active B-Cell Receptor Signaling: Hit Validation in Primary Screen. Also: nearly all actives have a fitted effect of over 75% in size. The conditions noted are these: ABC-DLBCL IkB-luc/CBR ratio luminescence, 4 h; series mostly up to 46.1 µM. The text has this:
Diffuse large B-cell lymphoma (DLBCL) is the most common category of non-Hodgkin lymphoma, with ~20,000 new cases per year in the United States. DLBCL should be regarded as a collection of different neoplasms. Microarray gene expression analysis has defined two principal types of DLBCL, named for their similarity to normal B cell stages or activation states: a germinal center B-cell (GCB) type, and an activated B-cell (ABC) type. In ABC-DLBCL, a constitutive high-level activity of the NF-kappaB family of transcription factors has been observed (1) and NF-kappaB target genes are more highly expressed in ABC primary tumors than in GCB tumors. Functional studies have shown a constitutive high-level activity of the IkappaB (inhibitor of kappa-B) kinase (IKK) complex. […] Further analysis of DLBCL primary tumors for NF-kappaB target gene expression imply that although CARD11 is required for constitutive IKK activity in all ABC-DLBCL lines, mutations in CARD11 may be the root cause of IKK activation only in lines or tumors with such mutations. In other words, CARD11 mutations may explain NF-kappaB activation in only 10% of ABC-DLBCL cases. […] This process has been termed 'chronic active BCR signaling' (CABS). The goal of this screen is to find small-molecule inhibitors of the CABS pathway found in ABC-DLBCL lines using a cell-based assay that measures IkappaBalpa stability, which has already been extensively validated in the OCI-Ly3 line (PubChem AID:445; REF: 4). […] A cell-sensor assay for I-kappa-B-alpha stabilization has been developed. The assay uses green (CBG68) and red (CBR) emitting beetle luciferases [Chroma-GloTM developed by Promega Corp.] where the green luciferase is fused to IkappaBalpha and the red luciferase is present in its native state. Both luciferase genes are stably present in the TMD8 human ABC DLBCL cell line, but their expression is under the control of tetracycline-inducible promoters. Following the addition of doxycycline to induce expression of the luciferases, the green luminescence in control cultures rises only slowly because the CBG fusion partner IkappaBalpha is targeted by IKK activity for rapid degradation. In contrast, green luminescence rises rapidly in the presence of proteasome inhibitors or IKK inhibitors. The rise in red luminescence of CBR is not affected by proteasome or IKK inhibitors, and serves as normalization for cell number and nonspecific effects. Compounds were screened as a concentration-titration series that ranged from 46 uM to 3 nM. NIH Molecular Libraries Probe Production Network [MLPCN] NIH Chemical Genomics Center [NCGC] MLPCN Grant: R03 DA031086 PI Name: Dr. R. Eric Davis
Cells were seeded in 1536-well plates at 5000 cells/4uL in IMDM medium containing 0.5% FBS, w/o phenol red, 1% penicillin/streptomycin. Then, 23 nL of compounds or DMSO were delivered to each well using a pin tool. One uL 20ng/ml doxycycline was then dispensed into white solid 1536-well plates and the plates were incubated at 37C/5% C02 in a cell incubator for 4 hrs. Then 4 uL luminescent substrate mix (in-house prepared: 150 mM Tris-Cl, pH 7.6, 3 mM MgCl2, 1% Triton X-100, 5 mM DTT, 0.2 mM CoA, 0.15 mM ATP, 5 mM D-luciferin, final concentrations) was added to each well. The plate was incubated at r.t. for 10-15 min. The plates were measured on a ViewLux plate reader for green luminescence (540/20 nm filter) and red luminescence (618/8 nm filter). The green and red luminescent signals were corrected for red and green luminescence filter overlap using previously determined filter calibration constants (determined using the procedure outlined in the Promega Technical Manual; REF 4). The %Activity was determined from the ratio of corrected green/red luminescent values. MG132 were used as control. Green luminescent and ratio %Activity was determined by normalizing to the difference in signal between basal cells (0% Activity) and cells incubated with 10 uM of the proteasome inhibitor MG-132 (100% Activity). […]
For `CN(C)C(=S)SSC(=S)N(C)C`, the Potency is 16400 nM (active).

For the compound `CCC(=NCCC(c1ccccc1)c1ccccc1)c1c(O)[nH]c(=O)[nH]c1=O`, the Potency was 20600 nM (active).

Consider `COc1cc([C@@H]2c3cc4c(cc3[C@H](O)[C@H]3COC(=O)[C@H]23)OCO4)cc(OC)c1OC`, for which the Potency was 46.1 nM (active).

`COc1ccc(-c2nn(CCC#N)cc2C(=O)Nc2ccc(C(C)=O)cc2)cc1[N+](=O)[O-]`: the Potency result was “inactive”.

For the compound `O=c1c2ccccc2nc(/C=C/c2ccc([N+](=O)[O-])o2)n1-c1ccc(O)cc1`, the Potency is 4110 nM (active).

For the compound `O=c1c2ccccc2[se]n1-c1ccccc1`, the Potency was 20600 nM (active).

Consider `CCCCOCCCn1c(N)c(C(=O)OCCOC)c2nc3ccccc3nc21`, for which the Potency entry was “inactive”.

Take `CCNC(=O)[C@H]1O[C@@H](n2cnc3c(N)ncnc32)[C@H](O)[C@@H]1O`: the Potency is 130 nM (active).

Consider `CCc1ccccc1N1C(=O)/C(=C/c2ccc(N3CCN(C)CC3)o2)C(=O)NC1=S`, for which the Potency result was “inactive”.

Take `C/C(=N\N1CCCCC1)c1c(O)[nH]c(=O)[nH]c1=O`: the Potency entry was “inactive”.

Consider `O=C1C(=O)c2cccc3cccc1c23`, for which the Potency was 18400 nM (active).

Consider `COc1cc2c(c(OC)c1OC)-c1ccc(O)cc1[C@@H](NC(C)=O)CC2`, for which the Potency is 461 nM (active).

As to `COc1cc(C2c3cc4c(cc3CC3COC(=O)C32)OCO4)cc(OC)c1OC` (stereo unspecified), the Potency entry was “inactive”.

For the compound `CC[C@]12CC[C@H](O)CC1=CCC1C2CC[C@]2(C)C(=O)CCC12` (stereo partly specified), the Potency result was “inactive”.

For the compound `Cc1cc(C)c(C(=O)CN2CCOCC2)c(C)c1`, the Potency entry is “inactive”.

Turning to `C=CC[C@@H](CC/C=C/C=C/CC/C=C\[C@@H]1CSC([C@@H]2C[C@@H]2C)=N1)OC`, the Potency was 820 nM (active).

For the compound `COc1cc2c(cc1O)CC[C@@H]1[C@@H]2CC[C@]2(C)[C@@H](O)CC[C@@H]12`, the Potency was 18400 nM (active).

In the case of `COc1ccc(C(=O)Oc2cccc3cccnc23)cc1S(=O)(=O)N1CCOCC1`, the Potency result is “inactive”.

For `COc1ccc(C=C2C(=O)N(C)C(=O)N(C)C2=O)cc1COc1ccc(NC(C)=O)cc1`, the Potency entry is “inactive”.

Take `COc1cc2c(c(OC)c1OC)-c1ccc(O)c(=O)cc1C(NC(C)=O)CC2` (stereo unspecified): the Potency was 231 nM (active).

As to `C#CCOc1cc(C2C3=C(COC3=O)Nc3cc4c(cc32)OCO4)ccc1OC` (stereo unspecified), the Potency is 1460 nM (active).

Values taken from PubChem BioAssay AID651558 (National Center for Advancing Translational Sciences (NCATS), 2012).
